“And” between values parts separate entries of the source, which are not always exact repeats. Identical values can stand only once. The source made the active and inactive calls.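 The calls were made as follows, unless noted: active = compounds whose cell count with miR-34 switched on is under 0.7 times the count with it off; inactive = the rest.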
Experiments:
[1] = liver-stage malaria parasite growth inhibition, primary screen, cell-based, HepG2, luciferase luminescence, HepG2 viability (AID 624349; in the data active = parasite load remaining mostly below about 12%, no sharp cut-off; inactive = mostly above about 10%;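 also: 100% = mean of DMSO negative control wells on the same plate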); conditions: P. berghei liver stage in HepG2, luciferase luminescence, concentration not given here; parasite load remaining: stronger effect = lower value; viability: measured here: HepG2 viability without parasites
[2] = test system: Aerobactin synthetase IucA (Klebsiella pneumoniae); assay: IucA aerobactin synthetase inhibitors, biochemical, Tocris library, absorbance (AID 1345561; call rule not given here;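 also: 100% = enzyme without compound and 0% = no enzyme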); conditions: purified IucA enzyme assay, absorbance (OD) read-out; stronger effect = lower value;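 tested at 8 µM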
[3] = sensitizers of A549 cells to miR-34 induction, primary screen, imaging, A549 dox-inducible miR-34, nuclei and caspase counts (AID 1347080); conditions: A549 miR-34 inducible, Hoechst nuclei count, 48 h
[4] = survival rescue of mitochondrial mutant cells in low glucose, primary screen, MELAS cybrids, Rieske KO mouse fibroblasts, CellTiter-Glo (AID 1508586;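 active = mean z-score across replicates of 1.96 or higher in either the MELAS or the Rieske mutant cell line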;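 also: z relative to plate mean and SD of compound and empty wells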)
[5] = viability rescue of complex I mutant cybrids, primary screen, cell-based, galactose medium, ATP luminescence (AID 1645843;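 active = z-score of at least 1.8 in each of two replicates, scored against plate mean and spread of sample wells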;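 also: positive z means more ATP and so rescue of galactose-driven cybrid death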); conditions: complex I mutant cybrid cells, 72 h, stronger effect = higher value
[6] = test system: Hepatitis C virus NS3 helicase; assay: HCV NS3 helicase inhibitors, primary screen, biochemical, fluorescence polarization, LOPAC1280 library (AID 687035; in the data active = inhibition above about 37%); conditions: Purified HCV NS3 helicase, Cy5-dT15 ssDNA binding fluorescence polarization; stronger effect = higher value; concentration not given here
[7] = Cy5 fluorescence quenching or enhancement artefacts, artefact control for HCV NS3 helicase inhibitor project, biochemical, LOPAC1280 (AID 687037; call rule not given here); conditions: Cy5-DNA-NS3h complex fluorescence interference counterscreen
[8] = inhibitors of Cryptococcus chitosan production, flow cytometry, Cibacron Brilliant Red staining (AID 1347148; call rule not given here;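 also: compound exposure lasted three days at 37 degrees C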); conditions: Cryptococcus neoformans chitosan, stronger effect = lower value; at 10 µM unless noted
[9] = molecular target: Mitogen-activated protein kinase 7 (Homo sapiens) (UniProt Q13164); assay: ERK5 transactivation activators in reporter cells, primary screen, cell-based, HTS (AID 1508626;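 active = luciferase signal above three times the same-plate solvent-only control wells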;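 also: luciferase driven by Gal4-ERK5 fusion binding five Gal4 sites before minimal TATA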); conditions: HeLa Gal4-ERK5 transactivation, 18 h, at 5 µM, stronger effect = higher value
[10] = stronger effect = lower value, cell number ratio, induced over uninduced
[11] = measured here: relative caspase fold change +Dox/-Dox
[12] = measured here: total cells with miR-34 induction, stronger effect = lower value
[13] = measured here: total cells without miR-34 induction
[14] = MELAS cybrid survival, CellTiter-Glo 48 h, stronger effect = higher value
[15] = Rieske KO mouse fibroblast survival, CellTiter-Glo 72 h

Mitogen-activated protein kinase 7 (Homo sapiens), sequence (Q13164 whole entry, looked up, the tested form may be a part): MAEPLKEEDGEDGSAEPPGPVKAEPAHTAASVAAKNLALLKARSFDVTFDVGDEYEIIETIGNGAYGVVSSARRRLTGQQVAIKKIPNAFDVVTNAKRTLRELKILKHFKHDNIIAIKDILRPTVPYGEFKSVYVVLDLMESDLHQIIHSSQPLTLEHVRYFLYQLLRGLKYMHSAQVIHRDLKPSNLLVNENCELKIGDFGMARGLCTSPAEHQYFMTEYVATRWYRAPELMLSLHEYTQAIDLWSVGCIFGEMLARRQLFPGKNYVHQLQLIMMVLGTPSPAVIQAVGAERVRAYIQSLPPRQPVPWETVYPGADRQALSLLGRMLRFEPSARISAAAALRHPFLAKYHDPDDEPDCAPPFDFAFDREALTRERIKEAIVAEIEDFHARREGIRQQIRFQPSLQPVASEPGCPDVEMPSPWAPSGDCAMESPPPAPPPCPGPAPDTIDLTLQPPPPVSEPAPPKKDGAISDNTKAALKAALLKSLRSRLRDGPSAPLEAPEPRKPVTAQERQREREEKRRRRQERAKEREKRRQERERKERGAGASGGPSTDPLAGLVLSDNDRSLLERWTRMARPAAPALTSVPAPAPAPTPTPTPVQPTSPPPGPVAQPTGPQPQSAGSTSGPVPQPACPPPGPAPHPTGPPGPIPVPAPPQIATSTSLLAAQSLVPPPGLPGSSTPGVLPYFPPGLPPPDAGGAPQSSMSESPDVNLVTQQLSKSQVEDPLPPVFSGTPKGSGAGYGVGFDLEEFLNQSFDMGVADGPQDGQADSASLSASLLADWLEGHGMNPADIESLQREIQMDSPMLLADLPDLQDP

| SMILES | parasite load remaining [1] | viability [1] | remaining activity [2] | fold change [3, 10] | fold change [3, 11] | cell count [3, 12] | cell count [3, 13] | z-score [4, 14] | z-score [4, 15] | z-score [5] | inhibition [6] | fluorescence ratio (interference) [7] | fold fluorescence [8] | luciferase signal [9] |
| --- | --- | --- | --- | --- | --- | --- | --- | --- | --- | --- | --- | --- | --- | --- |
| COc1ccc(C(=O)Nc2sc3c(c2C(N)=O)CCCC3)cc1OC | 36.2% (inactive) | 126% | 100% (inactive) | 0.968 (inactive) and 0.928 (inactive) | 0.55 and 1.37 | 7430 and 8340 | 7670 and 8990 | -0.293 (inactive) | 0.823 | 1.42 (inactive) |  |  |  |  |
| Cc1cc(C)c(S(=O)(=O)Nc2ccccc2C(F)(F)F)c(C)c1 |  |  | 96.1% (inactive) | 0.879 (inactive) | 0.932 | 6450 | 7330 |  |  | 1.2 (inactive) |  |  |  |  |
| C1CCC(N=C(NC23CC4CC(CC(C4)C2)C3)N2CCOCC2)CC1 |  |  | 116% (inactive) | 0.989 (inactive) | 0.888 | 8260 | 8350 |  |  | -0.33 (inactive) | -4% (inactive) | 1 (inactive) | 11.7 [at 130.9 µM] (inactive) |  |
| Cc1cc(F)c(Nc2ncnc3cc(OCc4ccccc4)ccc23)cc1O |  |  | 105% (inactive) | 0.94 (inactive) and 0.947 (inactive) | 0.62 and 2.22 | 7080 and 7020 | 7530 and 7420 | 0.202 (inactive) | 0.0931 | 1.85 (inactive) |  |  |  |  |
| COc1ccccc1N1CCN(CCn2c(=O)[nH]c3c([nH]c4ccccc43)c2=O)CC1 |  |  | 108% (inactive) | 0.88 (inactive) | 0.64 | 8910 | 10100 |  |  | 1.92 (active) |  |  |  |  |
| NC(=O)c1sc(-c2ccsc2)cc1N |  |  | 88.4% (inactive) | 0.841 (inactive) and 0.869 (inactive) | 0.888 and 1.88 | 8280 and 7870 | 9850 and 9060 | -0.221 (inactive) | -0.163 | 0.36 (inactive) |  |  |  |  |
| CC(=O)O[C@@H]1C[C@H]2C(C)(C)C(=O)C=C[C@]2(C)[C@H]2CC[C@@]3(C)[C@H](c4ccoc4)OC(=O)[C@H]4O[C@]43[C@@]21C |  |  | 103% (inactive) | 0.935 (inactive) | 1.22 | 4410 | 4720 |  |  | -0.435 (inactive) |  |  |  | 96 AU (inactive) |

From PubChem BioAssay
